Results: PubChem BioAssay (NCATS)
Where “and” joins values, the source holds several entries; their conditions need not be identical. Equal values may be shown once. Inconclusive results are not listed. Values without a mark were called inactive. Calls of active or inactive are those of the source. Calls come from the whole dose curve; as a rule, active = well fitted curve in the direction sought with a large enough effect; inconclusive = small, poorly fitted or top-dose-only effect, or another doubt; inactive = no such curve, though single readings can be large; an effect the other way counts as inactive or inconclusive.

How the values were obtained:
[1] = molecular target: Cellular tumor antigen p53 (Homo sapiens) (UniProt P04637); experiment: Primary qHTS for small molecule compounds that upregulate eGFP-tagged delta133p53alpha (in N-terminal) cells. (AID 2060322); conditions: NCI-H358 eGFP-delta133p53alpha fluorescence, 24 h; activation: stronger effect = higher value; note: nearly all actives have a fitted effect of over 75% in size; note: potency is the fitted concentration of half-maximal effect;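 for activation: cells pre-induced with doxycycline then dosed without doxycycline; 0% = DMSO vehicle and 100% = reference activator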
How it was run: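 NCI-H358 cells pre-induced 24 h with 10 ng/ml doxycycline for eGFP-delta133p53alpha, plated dox-free and exposed 24 h at 37C to titrated compounds. Fixed, Hoechst-stained; gated GFP peak intensity by laser scanning cytometry, normalized to DMSO (0%) and 57.5 uM 5-azacytidine (100%).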

[2] = molecular target: Aldehyde dehydrogenase, mitochondrial (Homo sapiens) (UniProt P05091); experiment: qHTS for Inhibitors of the Aldehyde Dehydrogenase Family (ALDH2) Primary screen (AID 2061308); conditions: ALDH2 enzyme inhibition qHTS, 1536-well; series mostly up to 56 µM;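 note: plate controls were vehicle for no effect and reference inhibitor for full effect; nearly all actives have a fitted effect of over 55% in size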
[3] = molecular target: Retinaldehyde dehydrogenase 3 (Homo sapiens) (UniProt P47895); experiment: qHTS for Inhibitors of the Aldehyde Dehydrogenase Family (ALDH1A3) Primary screen (AID 2061315); conditions: ALDH inhibition qHTS; series mostly up to 56 µM;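 note: plate controls were DMSO vehicle for no effect and reference inhibitor for full effect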
[4] = BET inhibitor-based combinations targeting novel dependencies in MECOM-rearranged (r) AML: SET-2 cell line (AID 2202231); conditions: SET-2 AML cells viability, CellTiter-Glo luminescence, 48 h; viability: stronger effect = lower value, concentration not given here; note: nearly all actives have a fitted effect of over 35% in size; note: potency is the fitted concentration of half-maximal effect;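 for viability: plate controls were DMSO treated cells for no effect and wells without cells for full effect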
How it was run: (§1)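 Viability of cells (500 per well) is scored by luminescent CellTiter-Glo at 48 hr post-dosing. Eleven-point titrations are normalized to DMSO and empty controls and reduced to AUC values.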

[5] = BET inhibitor-based combinations targeting novel dependencies in MECOM-rearranged (r) AML: OCI-AML3 cell line (AID 2202232); conditions: CellTiter-Glo luminescence, 48 h; Potency: OCI-AML3 viability; series mostly up to 46 µM; note: nearly all actives have a fitted effect of over 35% in size; note: potency is the fitted concentration of half-maximal effect
How it was run: as §1

[6] = BET inhibitor-based combinations targeting novel dependencies in MECOM-rearranged (r) AML: MV-4-11 cell line (AID 2202233); conditions: MV-4-11 AML viability, CellTiter-Glo luminescence, 48 h; series mostly up to 46 µM; note: nearly all actives have a fitted effect of over 45% in size; note: potency is the fitted concentration of half-maximal effect
How it was run: (§2)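 Using pin-tool transfer, drugs were added in 11 doses to cells (500/well), incubated 48 hr, and assessed with CellTiter-Glo. Z-AUC is a mean-centring transformation applied separately to each screened line.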

[7] = BET inhibitor-based combinations targeting novel dependencies in MECOM-rearranged (r) AML: HNT-34 cell line (AID 2202234); conditions: HNT-34 AML viability, CellTiter-Glo luminescence, 48 h; series mostly up to 46 µM; note: nearly all actives have a fitted effect of over 35% in size; note: potency is the fitted concentration of half-maximal effect
How it was run: as §2

[8] = BET inhibitor-based combinations targeting novel dependencies in MECOM-rearranged (r) AML: UCSD-AML1 cell line (AID 2202235); conditions: UCSD-AML1 AML cells viability, CellTiter-Glo, 48 h; series mostly up to 46 µM; note: nearly all actives have a fitted effect of over 40% in size; note: potency is the fitted concentration of half-maximal effect
How it was run: as §2

[9] = BET inhibitor-based combinations targeting novel dependencies in MECOM-rearranged (r) AML: AML-194 cell line (AID 2202237; note: nearly all actives have a fitted effect of over 40% in size; note: potency is the fitted concentration of half-maximal effect); conditions: AML-194 (MECOM-r AML) viability, CellTiter-Glo, 48 h; series mostly up to 46 µM
How it was run: as §1

[10] = BET inhibitor-based combinations targeting novel dependencies in MECOM-rearranged (r) AML: AML-191 cell line (AID 2202236; note: nearly all actives have a fitted effect of over 35% in size; note: potency is the fitted concentration of half-maximal effect); conditions: AML-191 viability, CellTiter-Glo luminescence, 48 h; series mostly up to 46 µM
How it was run: as §1

Chain of Cellular tumor antigen p53 (Homo sapiens) (P04637 whole entry, looked up): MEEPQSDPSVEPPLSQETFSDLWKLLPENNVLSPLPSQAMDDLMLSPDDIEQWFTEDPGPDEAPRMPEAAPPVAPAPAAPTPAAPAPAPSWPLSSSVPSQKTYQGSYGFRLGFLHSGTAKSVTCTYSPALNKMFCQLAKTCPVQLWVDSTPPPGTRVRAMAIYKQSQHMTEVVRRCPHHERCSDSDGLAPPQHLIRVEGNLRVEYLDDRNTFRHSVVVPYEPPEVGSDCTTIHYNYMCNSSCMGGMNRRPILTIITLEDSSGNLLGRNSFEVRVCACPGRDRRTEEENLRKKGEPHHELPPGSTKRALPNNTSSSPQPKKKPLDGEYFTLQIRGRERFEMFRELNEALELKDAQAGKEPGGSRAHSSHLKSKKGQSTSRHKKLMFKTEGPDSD

SMILES	Potency [1]	Potency [2]	Potency [3]	Potency [4]	Potency [5]	Potency [6]	Potency [7]	Potency [8]	Potency [9]	activation [1]	viability [4] [%]	Potency [10]
Cc1ccc(-c2ccc3ncc4c(c3n2)n(C2CCN(C(=O)[C@H](C)O)CC2)c(=O)n4C)cn1	12 µM (active)	inactive	inactive	0.166 µM (active)	0.296 µM (active)	0.209 µM (active)	0.263 µM (active)	0.0934 µM (active)	0.417 µM (active)	–	–	–
Cn1cc(-c2ccc(S(=O)(=O)n3ccc(/C=C/C(=O)Nc4ccccc4N)c3)cc2)cn1	19 µM (active)	inactive	inactive	1.86 µM (active)	1.18 µM (active)	1.18 µM (active)	1.05 µM (active)	1.18 µM (active)	1.05 µM (active)	–	–	–
FC(F)(F)c1ccc(/C=C/c2nc(COc3ccc(CCCCn4ccnn4)cc3)co2)cc1	–	inactive	inactive	0.0742 µM (active)	0.372 µM (active)	0.0295 µM (active)	inactive	inactive	inactive	18.8%	–	–
N#Cc1ccnc(N2C(=O)CC[C@H]2C(=O)N(c2cncc(F)c2)[C@H](C(=O)NC2CC(F)(F)C2)c2ccccc2Cl)c1	–	inactive	inactive	–	inactive	inactive	inactive	–	inactive	-19.7% and -8.38%	105	–
CO[C@@H]1COCC[C@@H]1N[C@@H]1CC[C@@](C(=O)N2CCc3ncc(C(F)(F)F)cc3C2)(C(C)C)C1	–	inactive	inactive	–	inactive	inactive	inactive	–	inactive	-7.67% and -27.6%	122	inactive
O=C(Nc1nc2cccc(-c3ccc(CN4CCS(=O)(=O)CC4)cc3)n2n1)C1CC1	43.2 µM (active) and 34.3 µM (active)	inactive	inactive	18.6 µM (active)	14.8 µM (active)	3.32 µM (active)	14.8 µM (active)	–	13.2 µM (active)	–	–	9.34 µM (active)
C=CCn1c(=O)c2cnc(Nc3ccc(N4CCN(C)CC4)cc3)nc2n1-c1cccc(C(C)(C)O)n1	21.7 µM (active) and 2.69 µM (active)	inactive	inactive	1.32 µM (active)	1.66 µM (active)	0.742 µM (active)	0.296 µM (active)	0.833 µM (active)	0.742 µM (active)	–	–	–
CCn1c(-c2nonc2N)nc2cncc(CNC3CCNCC3)c21	–	inactive	inactive	–	1.66 µM (active)	2.63 µM (active)	–	5.9 µM (active)	4.68 µM (active)	-16.3% and 6.25%	103	1.86 µM (active)
COc1cc2nc(-c3cc(F)ccc3O)nc(N[C@@H]3CNC[C@H]3C(C)(C)O)c2cc1OC	21.3 µM (active)	inactive	inactive	6.61 µM (active)	7.42 µM (active)	0.0066 µM (active)	–	4.17 µM (active)	6.61 µM (active)	–	–	5.25 µM (active)
CC(C)C[C@H](CO)Nc1nc(S[C@@H](C)c2ccccc2)nc2nc(N)sc12	–	inactive	inactive	23.5 µM (active)	26.3 µM (active)	26.3 µM (active)	–	inactive	–	5.67%	–	–
Nc1cccc(-c2cc3c(Oc4cccc(O)c4)ncnc3[nH]2)c1	–	inactive	inactive	20.9 µM (active)	13.2 µM (active)	2.95 µM (active)	0.468 µM (active)	–	5.9 µM (active)	-3.57%	–	3.32 µM (active)
C1=C/COCc2cc(ccc2OCCN2CCCC2)Nc2nccc(n2)-c2cccc(c2)COC/1	15.3 µM (active)	inactive	inactive	4.17 µM (active)	3.32 µM (active)	0.0132 µM (active)	2.09 µM (active)	1.18 µM (active)	2.35 µM (active)	–	–	–
NC(=O)c1cccc2[nH]c(-c3ccc([C@H]4CCCN4)cc3F)nc12	–	inactive	inactive	20.9 µM (active)	20.9 µM (active)	16.6 µM (active)	–	inactive	–	28.6%	–	16.6 µM (active)
Cc1ccc2c(c1)C(=O)[C@]1(O)CCN(c3ccccc3)C1=N2	–	inactive	inactive	–	18.6 µM (active)	23.5 µM (active)	–	inactive	16.6 µM (active)	-1.14% and -10.7%	110	23.5 µM (active)
COc1cc(Nc2c(C#N)cnc3cc(OCCCN4CCN(C)CC4)c(OC)cc23)c(Cl)cc1Cl	30.9 µM (active) and 23.9 µM (active)	inactive	inactive	16.6 µM (active)	6.61 µM (active)	3.32 µM (active)	0.59 µM (active)	8.33 µM (active)	7.42 µM (active)	–	–	–
Cc1cc(O)c(-c2ccc([C@@H](C)CN(C)C)cc2)c2c1[nH]c(=O)c1sccc12	0.301 µM (active)	inactive	inactive	0.148 µM (active)	0.132 µM (active)	0.0833 µM (active)	0.148 µM (active)	0.0934 µM (active)	0.417 µM (active)	–	–	–

SMILES	Potency [1]	Potency [2]	Potency [3]	Potency [4]	Potency [5]	Potency [6]	Potency [7]	Potency [8]	Potency [9]	activation [1]	viability [4] [%]	Potency [10]
Cc1ccccc1-n1c(Cn2nc(-c3cccc(O)c3)c3c(N)ncnc32)nc2cccc(C)c2c1=O	–	inactive	inactive	–	1.86 µM (active)	0.296 µM (active)	14.8 µM (active)	–	inactive	21.6% and 16.7%	105	–
Cc1ccc(S(=O)(=O)Cc2nc(-c3ccc(C(=O)NCc4cccnc4)cc3)oc2C)cc1	–	inactive	inactive	18.6 µM (active)	0.0118 µM (active)	0.132 µM (active)	0.0263 µM (active)	–	–	26.3%	–	0.0235 µM (active)
CCc1c2c(nc3ccc(O)cc13)-c1cc3c(c(=O)n1C2)COC(=O)[C@]3(O)CC	1.51 µM (active)	inactive	inactive	0.0166 µM (active)	0.0093 µM (active)	0.0093 µM (active)	–	0.0083 µM (active)	0.0118 µM (active)	–	–	0.0093 µM (active)
c1cc(N[C@@H]2CCNC2)nc(-c2cnc3ccc(-c4cn[nH]c4)cn23)c1	34.3 µM (active)	inactive	inactive	–	8.33 µM (active)	0.0132 µM (active)	4.17 µM (active)	–	18.6 µM (active)	–	88.2	16.6 µM (active)
Cc1ccc(C(=O)Nc2ccc(Oc3cc4cnn(C)c4cc3-c3cn[nH]c3)c(F)c2)c(=O)n1-c1ccc(F)cc1	15.1 µM (active)	inactive	inactive	11.8 µM (active)	5.25 µM (active)	0.0053 µM (active)	–	5.25 µM (active)	–	–	–	6.61 µM (active)
CC(C)c1noc(N2CCC(COc3ccc(-c4ccc(S(C)(=O)=O)cc4)nc3)CC2)n1	–	inactive	inactive	11.8 µM (active)	4.68 µM (active)	2.35 µM (active)	inactive	inactive	inactive	-0.134% and -12.9%	–	–
COc1ccc(CNc2nc(N(CCO)CCO)nc3c2ncn3C(C)C)cc1	8.49 µM (active)	inactive	inactive	8.33 µM (active)	8.33 µM (active)	6.61 µM (active)	7.42 µM (active)	–	5.9 µM (active)	–	–	3.32 µM (active)
COc1cccc2c1c(O)c(C(=O)N(C)c1ccc(C(F)(F)F)cc1)c(=O)n2C	–	inactive	inactive	–	inactive	inactive	–	inactive	inactive	10.1%	40.7	inactive
CC[C@]12C=CCN3CC[C@@]4(c5cc([C@@]6(C(=O)OC)C[C@H]7C[C@@H](C(C)(F)F)CN(Cc8c6[nH]c6ccccc86)C7)c(OC)cc5N(C)[C@H]4[C@@](O)(C(=O)OC)[C@@H]1OC(C)=O)[C@@H]32	0.199 µM (active)	inactive	inactive	0.783 µM (active)	0.124 µM (active)	0.197 µM (active)	–	0.139 µM (active)	0.139 µM (active)	–	–	0.0698 µM (active)
Cn1ncc2cc(-c3cnc(N)c(Cl)c3N3CCC4(CCNC4=O)CC3)ccc21	–	inactive	inactive	–	inactive	5.25 µM (active)	–	10.5 µM (active)	–	-11.6%	103	0.296 µM (active)
O=C(NCC1CN(c2ccc(N3CCOCC3=O)cc2)C(=O)O1)c1ccc(Cl)s1 (stereo not given)	–	inactive	inactive	–	inactive	inactive	23.5 µM (active)	inactive	inactive	-11.9% and 7.67%	94.7	–
CCOc1cc2ncc(C#N)c(Nc3ccc(F)c(Cl)c3)c2cc1NC(=O)/C=C/CN(C)C	13.5 µM (active)	inactive	inactive	5.9 µM (active)	4.17 µM (active)	0.934 µM (active)	0.296 µM (active)	–	5.25 µM (active)	–	–	4.68 µM (active)
N[C@@H](Cc1cc(I)c(Oc2cc(I)c(O)c(I)c2)c(I)c1)C(=O)O	–	inactive	inactive	–	inactive	inactive	–	inactive	inactive	-1.69% and -8.29% and -5.67%	108	inactive
CCCS(=O)(=O)Nc1ccc(F)c(C(=O)c2c[nH]c3ncc(-c4ccc(Cl)cc4)cc23)c1F	–	inactive	inactive	–	inactive	33.2 µM (active)	14.8 µM (active)	–	inactive	15.9% and 18.8%	117	–
COC(=O)c1ccc2c(C(=Nc3ccc(N(C)C(=O)CN4CCN(C)CC4)cc3)c3ccccc3)c(O)[nH]c2c1	–	inactive	inactive	11.8 µM (active)	10.5 µM (active)	0.166 µM (active)	1.32 µM (active)	–	5.25 µM (active)	5.68%	–	5.25 µM (active)
